In the library only some 11% were active in any assay of this set; here they are far more common.
NPR1 antag: Natriuretic polypeptide receptor (hNpr1) antagonism - Primary qHTS. Atrial natriuretic peptide receptor 1 (Homo sapiens), P16066. HEK293 hNpr1 GloSensor cGMP, ANP-stimulated luminescence. Potency, µM (titrated, usually from 46.3 µM), inactives show top-dose activity change, negative = inhibition, hits mostly inhibitors. 76,000 compounds, 1.6% hits. AID 1347048, 2019; calls by dose curve; further: nearly all actives have a fitted effect of over 60% in size
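Compound pre-incubated 30 min at room temperature on GloSensor-loaded HEK293 cells stably carrying hNpr1 and the pGS-40F cGMP biosensor. Stimulation uses hNppA at 0.1 nM final; luminescence is taken at baseline and 20 min post-agonist.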
HEK293 tox: Cytotoxic Profiling in HEK 293 Cell Line of Diverse Libraries Using Quantitative High-Throughput Screening; HEK 293 viability, ATP luminescence (CellTiter-Glo), 48-72 h; Potency, µM (highest dose often 115 µM), inactives show top-dose activity change, negative = cytotoxicity, hits mostly inhibitors; 94,000 compounds, 6.6% hits; further: nearly all actives have a fitted effect of over 60% in size
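Read-out: CellTiter-Glo ATP luminescence. Cells: HEK 293, 250 cells/well. Exposure: 48 or 72 hr, 37 degree Celsius.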
FLuc inh: Firefly luciferase inhibition profiling of diverse chemical library using quantitative high-throughput screening; Luciferin 4-monooxygenase (Photinus pyralis), P08659; purified P. pyralis luciferase, luminescence, biochemical; Potency, µM (highest dose often 115 µM), actives largely listed as inhibitors; 76,000 compounds, 2.5% hits; further: nearly all actives have a fitted effect of over 65% in size
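Biochemical qHTS: compound (6-point titration) added to 10uM D-luciferin plus 10uM ATP in Tris acetate pH 7.5 buffer with Mg, Tween-20 and BSA, then purified enzyme at 10nM; light output imaged.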
NIH3T3 tox: Cytotoxic Profiling in NIH 3T3 Cell Line of Diverse Libraries Using Quantitative High-Throughput Screening. NIH 3T3 viability, CellTiter-Glo ATP luminescence, 48-72 h. Potency, µM (series often up to 96.7 µM), inactives show at the highest dose activity change, negative = cytotoxicity, hits mostly inhibitors. 94,000 compounds, 4.3% hits. AID 1345082, 2018; further: nearly all actives have a fitted effect of over 55% in size
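Cells were seeded at 400 per well, treated with pin-transferred compound, and kept 48 or 72 hr at 37 °C before CellTiter-Glo addition and luminescence imaging of cellular ATP.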
Starred values were filed as active, the others as inactive; i = inactive; ? = inconclusive; . = no result given; [ ] = dose if it differs, or a comment. Unless noted, the call rests on the fitted dose curve; in most records, active means well fitted curve in the direction sought with a large enough effect; inconclusive means small, poorly fitted or top-dose-only effect, or another doubt; inactive means no such curve, though single readings can be large; an effect the other way counts as inactive or inconclusive. On the % scale 0 is the no-effect control and ±100 the full control effect; potency means the concentration at half of the fitted maximal effect.

SMILES | NPR1 antag | HEK293 tox | FLuc inh | NIH3T3 tox
c1ccc(CN2CCC[C@H]2c2nc(-c3ccc(-n4ccnc4)nc3)no2)cc1 | -3.3%[70.6 µM] | 89.1µM* | i | ?
COc1ccc(C2Cn3cnc(C(=O)N4CCC(C(=O)NCCc5ccccc5)CC4)c3CO2)cc1 (centres undefined) | 2.4% | 11.2% | i | i
CCOc1ccccc1CN1CCC2(CCN(C(=O)C(C)(C)C)CC2)Oc2ccccc21 | 4.6% | 39.8µM* | i | 31.6µM*
CCC(CC)C(=O)NC[C@@H]1C=C(C)[C@H](Cc2nc3ccc(F)cc3[nH]2)C[C@H]1C(C)C | -27.5%[70.6 µM] | ? | i | 100µM*
O=C1NC(=NC2CCCCC2)C2(CCN(Cc3ccc(F)cc3)C2)N1c1cccnc1 (centres undefined) | . | i | . | 39.8µM*
O=C(NCC1CCN(c2cc(-c3ccccc3)[nH]n2)CC1)c1ccc2nc[nH]c2c1 | -1.6% | 3.0% | ? | ?
O=C(CNC(=O)c1ccc(-c2cnc3ccccc3c2)cc1)NC1CCCCC1 | . | i | . | -18.0%
COCCCNC(=O)c1cn2cc(-c3cccnc3)sc2n1 | . | i | . | ?
O=C(c1ccc(Cl)cc1)N1CCOCC2(CN(Cc3ccccc3)C2)C1 | 3.1%[70.6 µM] | -68.6%[172 µM] | i | 3.16µM*
Cc1nn(-c2ccccc2)c2c1C(C)N(C1CCCN(C(=O)Cc3ccccn3)C1)C2=O (centres undefined) | . | ? | . | -21.7%
O=C(c1cccnc1)N1CCCC2(CNc3ncccc3[S+](=O)([O-])N2)C1 (centres undefined) | . | -5.5% | . | ?
COc1ccccc1S(=O)(=O)NC1CCCN(C2CCCCCC2)C1 (centres undefined) | 1.2% | ? | i | -3.7%
COc1ccc(-c2ccc(C(=O)Nc3ccccc3F)c(Cl)c2)nn1 | . | ? | . | -25.6%
COc1ccc(-c2noc(-c3cccn3CC(=O)Nc3c(C)cccc3Cl)n2)cc1F | -14.4% | 1.0% | i | i
O=C(C1CCCN1C(=O)c1ccccc1F)N1CCC(c2ccccc2)CC1 (centres undefined) | . | -24.8% | . | ?
Cc1cc(CNC(=O)C(C)Cn2nc(C)nc2C)c2[nH]c(-c3ccccc3)c(C)c2c1 (centres undefined) | -18.9% | ? | 20µM* | ?
Cc1ccc([S+](=O)([O-])NC2CCN(c3nccc(Nc4ccccc4F)n3)CC2)cc1 | . | 28.2µM* | . | 39.8µM*
COc1ccc(C(=O)NC2CCN(c3nccc(Nc4ccccc4OC)n3)CC2)cc1 | . | -17.6% | . | -6.2%
O=C(NC1CCCCC1)[C@@H]1C[C@@H](O)CN1C1CCN(C(=O)c2n[nH]c3ccccc23)CC1 | 3.1% | -1.7% | i | 1.2%
Cc1ccc(Cn2cc(-c3ccncc3)cc2C(=O)NCc2ccc(N(C)C)cc2)cc1 | 0.2% | 44.7µM* | i | ?
COc1ccc(-c2cc(-c3c(C)noc3C)cc3c2C(=O)N(C)C3)cn1 | ? | 79.4µM* | i | ?
Cn1nc(C2CCCN(C(=O)Nc3ccc4c(c3)OCCO4)C2)n(C2CCCC2)c1=O (centres undefined) | -1.8% | 12.1% | 31.6µM* | 2.0%
CC(=O)NC1(C)CN(Cc2ccc(-c3cccc(F)c3)nc2)C1 | 4.5%[70.6 µM] | ? | ? | -18.9%[138 µM]
Cc1ccc2oc([C@H]3CCN(Cc4cccc(Cl)c4)C3)nc2c1 | -26.6%[70.6 µM] | ? | i | ?
COc1cccc(C(O)c2nc(C(=O)Nc3ccc4c(c3)CC(=O)N4)c(C)o2)c1 (centres undefined) | 1.2%[70.6 µM] | 100µM* | i | ?
SMILES | NPR1 antag | HEK293 tox | FLuc inh | NIH3T3 tox
C[S+](=O)([O-])N1Cc2ccccc2CC2(CCN(CC3CCNCC3)CC2)C1 | . | 2.4% | . | i
CN1CCN(Cc2ccc(Nc3cnc4ccc(-n5ccnc5)nn34)cc2)CC1 | -1.1%[70.6 µM] | 50.1µM* | ? | ?
COc1cccc(CN2Cc3nc(-c4ccccc4)ccc3OCC2=O)c1 | -14.5%[70.6 µM] | 79.4µM* | i | ?
O=C(NC1CCCN(c2cc(-c3ccc(F)cc3)[nH]n2)C1)c1c[nH]c2ccccc12 (centres undefined) | -23.3% | ? | 22.4µM* | ?
O=C(COc1ccccc1)N1CCC2(CC1)NC(=O)N(c1ccccc1Cl)N2 | 1.2% | ? | i | ?
COC[C@@H]1CN(C(=O)Cc2c[nH]c3ccccc23)C[C@H]1c1nc(C)no1 | 2.5% | 4.1% | i | -3.2%
c1cnc2nc(C3CCN(CC4CCCCC4)C3)[nH]c2c1 (centres undefined) | 6.4%[70.6 µM] | ? | 20µM* | -21.7%[138 µM]
O=C1c2cnc(-c3ccc(CO)cc3)nc2OCCN1c1cccc(C(F)(F)F)c1 | -23.1%[70.6 µM] | ? | ? | ?
CC(=O)N[C@@H]1CN(C(=O)c2cnc3ccccc3c2)C[C@H]1c1ccc(C)cc1 | -4.9% | 0.1% | i | -24.4%
CCOC(=O)c1ccc(N2CCN(C(=O)C3=CC(C)(C)COc4ccc(OC)cc43)CC2)cc1 | . | 35.5µM* | . | ?
O=C(NCCc1ccccc1F)C1CCN(c2nccc(Nc3ccccc3F)n2)CC1 | . | 31.6µM* | . | ?
O=C1NC2(CCN(Cc3ccc(F)cc3)C2)COc2ccccc21 (centres undefined) | -15.6%[70.6 µM] | ? | i | 28.2µM*
COc1ccc(Nc2ccnc(N3CCCC(C(=O)NCc4ccccc4Cl)C3)n2)cc1 (centres undefined) | . | 35.5µM* | . | 35.5µM*
CC(C)CCNC(=O)c1cccc2c1CCN2S(=O)(=O)c1ccccc1F | ? | ? | i | ?
Cc1nn(C)c2nc(-c3ccccn3)nc(N3CCC(c4ccc(F)cc4)C3)c12 (centres undefined) | -7.3% | 39.8µM* | i | -27.2%
CC(C)c1nc2c(c(-c3ccc(O)cc3)n1)CN(Cc1ccc(C(F)(F)F)cc1)CC2 | 2.3% | 39.8µM* | i | ?
CCCN1CCC2(CCN(C(=O)OC)CC2)Oc2ccccc21 | 0.0%[70.6 µM] | 100µM* | i | ?
Cc1noc(C)c1-c1cc2cc(CO)oc2c(NCCOc2ccccc2)n1 | -14.1%[70.6 µM] | ? | i | ?
CCCn1c(C)cnc1CC1CCN(C(=O)c2ccc(OC)cc2OC)CC1 | -2.5% | ? | i | -3.5%
COc1ccccc1C(=O)N1CCN(C(=O)c2nc3cccnc3n(-c3ccccc3OC)c2=O)CC1 | . | -1.8% | . | -7.6%
CCC(CC)NC(=O)CCC1CCN(C(=O)c2ccccc2Cl)CC1 | -4.4% | ? | 39.8µM* | -2.1%
COc1ccc(-c2cc3c(=O)n(CCNC(=O)c4ccoc4)ccn3n2)cc1 | -11.6% | 22.4µM* | ? | -19.7%
CCn1cc(C(=O)N2CC(n3cc(COCc4ccccc4)nn3)C2)cn1 | . | 2.6% | . | -17.0%
CC(=O)NC1(C)CCN(Cc2cccc(-c3ccccc3)c2)C1 (centres undefined) | 0.7%[70.6 µM] | ? | i | -26.5%[138 µM]
CNC(=O)c1cc(-c2cnn(C)c2C)cc2c1OCCN2Cc1cccnc1 | 1.1%[70.6 µM] | -4.0%[172 µM] | i | 44.7µM*
SMILES | NPR1 antag | HEK293 tox | FLuc inh | NIH3T3 tox
COc1ccc(C(=O)NC[C@@H]2C=C(C)[C@H](Cc3nnc(-c4ccncc4)o3)C[C@H]2C(C)C)cc1 | ? | 50.1µM* | i | ?
O=C(c1ccc(-c2cncnc2)cc1)N1CCC(N[S+](=O)([O-])c2ccccc2)CC1 | . | -13.2% | . | -15.6%
CCOC(=O)C1CCN(C(=O)C2CCc3nnc(CNC(C)=O)n32)CC1 (centres undefined) | . | -5.5% | . | -8.6%
COCCCNc1cc(-c2cccc(C(F)(F)F)c2)nc2c(C)noc12 | -15.8%[70.6 µM] | 79.4µM* | i | ?
CC1(C)CC(CN2CCC3(CC2)CC(=O)N(Cc2ccccc2)C3)CCO1 (centres undefined) | 4.2% | -18.2% | i | -5.8%
CC1=C[C@@H](CNS(=O)(=O)c2ccccc2)[C@H](C(C)C)C[C@H]1Cc1nc2ccncc2[nH]1 | -23.5%[70.6 µM] | 70.8µM* | i | 79.4µM*

From PubChem BioAssay
